Screens from PubChem BioAssay.
Tau fluor counter: counter-screen for tau fibril formation inhibitors; tau K18 P301L Alexa594 fluorescence, heparin fibrillization; Potency, µM (doses to about 57.7 µM), without a hit: at the top dose activity change, negative = decrease; actives 0.93% (n = 280,000); note: nearly all actives have a fitted effect of over 55% in size
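Human K18 P301L tau (15 uM unlabeled plus 0.24 uM Alexa 594-labeled, final) in 100 mM sodium acetate pH 7 was mixed with compound and 20 uM heparin and incubated 6 hr at 37 C.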
Tau fibril FP: tau fibrillization inhibition (FP). actives 0.39% (n = 280,000). K18 P301L tau heparin fibrillization, Alexa594 FP, 6 h. AID 1468. Potency, µM (highest dose often 57.7 µM), inactives show at the top dose activity, negative = inhibition, most hits filed as inhibitors; note: nearly all actives have a fitted effect of over 55% in size
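Heparin (20 uM) drove fibril formation of recombinant tau K18 P301L, 15 uM unlabeled with 0.24 uM Alexa 594 label, for 6 hr at 37 C in 100 mM sodium acetate pH 7. Fluorescence polarization (555/632 nm) read 1 hr after 30 uM ThT.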
Tau fibril ThT: tau fibrillization inhibition (ThT binding) | AID 1460 | Potency, µM (doses to about 57.4 µM), for inactives: at the top dose activity, negative = inhibition, most hits filed as inhibitors | recombinant tau K18 P301L, heparin-induced fibrillization, ThT fluorescence | actives 2.1% (n = 270,000) | P10636; note: nearly all actives have a fitted effect of over 55% in size
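ThT emission at 510 nm, taken 1 hr after adding 30 uM dye, quantifies aggregates formed when 20 uM heparin acts on human tau K18 P301L for 6 hr at 37 C.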
ALDH1A1 inh: blocks purified human ALDH1A1 activity; P00352; actives 7.3% (n = 220,000); Purified ALDH1A1, NADH fluorescence, propionaldehyde substrate; Potency, µM (highest dose often 75.3 µM), inactives show at the top dose activity, negative = inhibition, hits mostly inhibitors; active = well fitted inhibition curve with a large enough effect, not every such curve was filed as active; inconclusive = small, poorly fitted or top-dose-only effect, or another doubt; inactive = no such curve, though single readings can be large or run the other way;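 note: plate controls were no enzyme wells and a reference inhibitor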
HPGD inh: inhibitors of human 15-hydroxyprostaglandin dehydrogenase (HPGD); P15428; purified HPGD, NADH fluorescence kinetic, PGE2 substrate; Potency, µM, for inactives: at the top dose activity change, negative = inhibition, most hits filed as inhibitors; actives 4.3% (n = 150,000); AID 894; active = well fitted inhibition curve with a large enough effect, not every such curve was filed as active; inconclusive = small, poorly fitted or top-dose-only effect, or another doubt; inactive = no such curve, though single readings can be large or run the other way
Target sequence (P15428 whole entry, looked up): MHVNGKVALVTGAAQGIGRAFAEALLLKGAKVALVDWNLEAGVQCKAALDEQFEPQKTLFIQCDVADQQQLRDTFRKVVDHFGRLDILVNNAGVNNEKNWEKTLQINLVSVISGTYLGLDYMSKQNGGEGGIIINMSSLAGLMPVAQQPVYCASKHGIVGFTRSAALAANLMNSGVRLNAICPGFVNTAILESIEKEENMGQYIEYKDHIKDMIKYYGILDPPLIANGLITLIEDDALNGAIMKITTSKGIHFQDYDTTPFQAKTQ
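NADH formation kinetics: reaction with 30 uM PGE2 and 1 mM NAD+ (final), 20 nM enzyme, Tris-HCl pH 8 with Tween 20, after 15 min compound preincubation at room temperature. Fluorescence change, last versus first of five reads.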
NPSR antag: neuropeptide S receptor (human) antagonism, cAMP. CHO-NPSR cells, cAMP TR-FRET, antagonist mode. Potency, µM (series often up to 38.3 µM), for the others: top-dose activity change, negative = inhibition, usual class: inhibitors. actives 1% (n = 220,000). AID 1461; note: nearly all actives have a fitted effect of over 50% in size
Target sequence (Q6W5P4 whole entry, looked up): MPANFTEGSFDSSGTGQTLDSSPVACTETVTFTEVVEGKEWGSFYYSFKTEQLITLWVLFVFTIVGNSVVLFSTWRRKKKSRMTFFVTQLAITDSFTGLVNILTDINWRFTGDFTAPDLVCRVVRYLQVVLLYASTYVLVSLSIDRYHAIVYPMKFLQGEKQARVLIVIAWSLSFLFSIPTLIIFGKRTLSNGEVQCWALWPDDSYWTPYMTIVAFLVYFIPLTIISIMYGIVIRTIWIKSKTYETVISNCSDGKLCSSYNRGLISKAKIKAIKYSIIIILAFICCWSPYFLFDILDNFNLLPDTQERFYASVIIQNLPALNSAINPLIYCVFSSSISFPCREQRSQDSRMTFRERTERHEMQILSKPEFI
The depositor's hits bear a star; ? = inconclusive; · = no result given; ! = not active in a repeat; [ ] = another dose, or the depositor's remark. Most compounds without a hit are left out; they make up all but 9.5% or so of the library. Unless noted, calls come from the whole dose curve; as a rule, active = well fitted curve in the direction sought with a large enough effect; inconclusive = small, poorly fitted or top-dose-only effect, or another doubt; inactive = no such curve, though single readings can be large; an effect the other way counts as inactive or inconclusive. Unless noted, % is set by controls: 0 for no effect and ±100 for the full control effect; potency is the fitted concentration of half-maximal effect.

SMILES | Tau fluor counter | Tau fibril FP | Tau fibril ThT | ALDH1A1 inh | HPGD inh | NPSR antag
CCc1cc2cc(C)ccc2nc1SCC(=O)Nc1cc(C)on1 | 1% | 0% | 5% | 7% | -15% | ?
Cc1ccc(N=Cc2nc(/C=C/c3cccc([N+](=O)[O-])c3)oc2O)cc1 | -16% | 12% | 1.4µM* | 4% | -14% | -6%[46.1 µM]
O=C(CC1CCS(=O)(=O)C1)Nc1ccc[nH]c1=O (stereo not drawn) | 8% | 8% | -2% | 25µM* | -20% | 20%[46.1 µM]
CC(CC1C(C#N)=C(N)SC(N)=C1C#N)c1ccccc1 (stereo not drawn) | -15% | -10% | ? | 10µM* | 14µM* | -5%[46.1 µM]
COc1ccc(Oc2ncc3nc(-c4cccs4)c(=O)n(-c4ccccc4)c3n2)cc1 | · | · | · | 28% | -10% | ·
COC(=O)c1cc(NC(=O)C2CC=CCC2C(=O)O)cc(C(=O)OC)c1 (stereo not drawn) | -3% | -1% | -13% | 13µM* | -7% | -10%[46.1 µM]
COC(=O)/C=c1/s/c(=C(/C#N)C(=O)N2CCCCC2)n(-c2ccccc2)c1=O | -6% | -6% | -5% | -11% | -13% | -3%
Cc1ccc(C)c(N2CCN(S(=O)(=O)c3ccc4[nH]c5c(c4c3)CCCC5)CC2)c1 | ? | -5% | -7% | · | · | ·
Cc1[nH]c2c(ccc3ccccc32)c1C1C(CCN)C1(C)C (stereo not drawn) | 16µM*[quencher] | ? | ? | -9% | -10% | ?
COc1ccccc1N=C1SC(C(=O)Nc2cccc(Cl)c2Cl)C(N)=C1C(N)=O (stereo not drawn) | 18µM*[quencher] | ? | 25µM* | · | · | 7%[7.67 µM]
CC1(C)CC(=O)C2=C(C1)NC(SCC(N)=O)=C(C#N)C21CCCCC1 | -16% | 0% | -9% | ? | -20% | -16%[46.1 µM]
COC(=O)c1cc(NC(=O)/C=C/c2ccccc2)ccc1O | -12% | -5% | -9% | 1% | · | 9%
CCOc1ccc(/C=N/NC(=O)Cc2cccs2)cc1 | -11% | 5% | -8% | · | · | 0%
CC(C)(C)c1ccc(OCc2ccc(C(=O)N/N=C/c3ccc([N+](=O)[O-])cc3)o2)cc1 | 8.9µM*[quencher] | 6% | ? | 14% | -7% | -3%[46.1 µM]
CO/N=C1/[C@H]2O[C@@H]2[C@@H](O)[C@H]2[C@H]1CCn1c(=O)n(-c3ccccc3)c(=O)n12 | 3%[11.6 µM] | 3%[11.6 µM] | 2%[11.5 µM] | -6%[13.5 µM] | · | ·
CC(C)(C)CN1CCNC(=O)C1CC(=O)NCCN1CCCc2ccccc21 (stereo not drawn) | -8% | ? | ? | ? | · | 6%
O=[N+]([O-])c1ccc(NC2CCN(Cc3ccccc3)CC2)c([N+](=O)[O-])c1 | -26% | 2% | ? | -3% | · | -19%
CCCCN1Cc2cc(C(=O)c3cc(F)ccc3O)cnc2NC1=O | -14% | -5% | ? | ? | ? | -10%[7.67 µM]
O=C(NCCC1=CCCCC1)C1CCN(C(=O)Cc2ccccc2)CC1 | -15% | -11% | -16% | 5µM* | · | 5%
CCC(CC)c1nnc(NC(=O)c2cc([N+](=O)[O-])ccc2N2CCCCC2)s1 | -18% | 2% | -13% | 7.9µM* | -20% | ?
CC1(C)[C@@H]2CC[C@]1(C)[C@@H](OC(=O)CSC#N)C2 | · | · | · | 1.8µM* | -11% | ·
CC(C)(C)CC(=O)NCC(c1ccc2c(c1)OCO2)N1CCN(c2ccccc2)CC1 (stereo not drawn) | -16% | -2% | -12% | · | · | ·
C=CCOc1ccc(Br)cc1/C=N/O | -15% | -9% | -19% | ? | 4.5µM* | -12%[46.1 µM]
OCC(CO)(CBr)CBr | · | · | · | ? | -9% | ·
COC(=O)c1cccnc1NC(=S)NNC(=O)c1ccccc1 | -4% | 4% | -4% | ? | 25µM* | -15%[46.1 µM]
SMILES | Tau fluor counter | Tau fibril FP | Tau fibril ThT | ALDH1A1 inh | HPGD inh | NPSR antag
COC/C=C/C1=CC2=CC(=O)C(C)(OC(=O)c3cnc4ccccc4n3)C(=O)C2=CN1c1ccccc1 (stereo not drawn) | ? | ? | 13µM*! | 4%[13.5 µM] | -2% | 1%
CCOC(=O)c1c(NC(=O)CS(=O)(=O)c2cn(CC)c3ccccc23)sc2c1CCCC2 | -26% | -5% | ? | 13µM* | -19% | -25%
Cn1c(=O)n(C)c2cc(S(=O)(=O)NCCO)ccc21 | -6% | 3% | -7% | -6% | -2% | 0%[46.1 µM]
CC(=O)c1c(C)[nH]c(C(=O)N2CCc3ccccc3C2)c1C | 2% | 5% | -1% | 0% | 18µM* | -4%[46.1 µM]
N#CC1=C(N)N=C(SCc2cccc3ccccc23)C(C(N)=O)C12CCCCC2 (stereo not drawn) | ? | -6% | 20µM* | ? | -14% | -18%[46.1 µM]
CCOC(=O)C(C)Oc1ccc2c(-c3cccc([N+](=O)[O-])c3)cc(=O)oc2c1 (stereo not drawn) | -23% | -5% | -10% | ? | 35µM* | -28%
COc1ccc(NC(=O)C2CCN(C3=NS(=O)(=O)C(c4ccc(C)c(C)c4)=C3C)CC2)cc1OC | 9% | -2% | -5% | · | · | ·
CC(C(=O)OCC(=O)Nc1ccc(S(=O)(=O)N2CCCCC2)cc1)N1C(=O)c2ccccc2C1=O (stereo not drawn) | ? | ? | -1% | -8% | -9% | -25%[46.1 µM]
Cc1ccc(NC(=S)NCc2ccc3[nH]c4c(c3c2)CCCC4)cc1 | -4% | 2% | 4% | 18µM* | -36% | 1%
COC(=O)c1ccccc1NC(=O)c1cc(-c2ccc(C)cc2)on1 | -6% | -4% | -7% | 10% | -3% | -1%[46.1 µM]
Cc1cccn2c(=O)c(C=O)c(N3CCCCCC3)nc12 | -15% | -13% | ? | 11µM* | -24% | 4%[46.1 µM]
COc1ccc(C)cc1NC(=O)C(=O)NCCc1sc(-c2ccc(Cl)cc2)nc1C | -8% | -1% | ? | · | · | ·
COc1ccc2c(c1)C=C(C(=O)OCc1cccnc1)CO2 | -11% | -4% | -13% | 8.9µM* | · | -1%
CCc1nnc(NS(=O)(=O)c2ccc(N/C=C\C(=O)c3ccc(C)cc3)cc2)s1 | -13% | -11% | ? | ? | 25µM* | -21%[46.1 µM]
Cc1cccc2c1c1ccc3c(c1n2C)C(=O)C=CC3=O | 4µM*[quencher] | 8.9µM* | 3.5µM* | 0.32µM* | · | ?
CCCN1C(=O)/C(=C/c2ccc(N3CCOCC3)cc2)NC1=S | ? | ? | ? | 6.3µM* | · | -30%
CCCCn1c(=O)[nH]c(=O)c2c1nc(-c1ccccc1F)n2Cc1ccccc1 | 5% | 2% | 0% | ? | · | -40%
COc1ccc(C2C3C=CCC(c4cccc(-c5ccc(C)cc5)c4)C3C(=O)N2Cc2ccccc2)cc1Cl (stereo not drawn) | 4% | -10% | 2% | · | · | 10µM*
Cc1ccc(NCc2ccccc2OCc2ccccc2F)cc1 | ? | 12% | -15% | 0% | -22% | -22%[46.1 µM]
COC(=O)c1c(NC(=O)c2nc3ccccc3s2)sc2c1CCN(C(C)=O)C2 | -23% | -5% | 16µM* | 13µM* | -29% | ?
CCOc1ccc2noc3c2c1C(=O)c1ccccc1-3 | ? | ? | ? | ? | -12% | 1%[46.1 µM]
